Assay results reported in PubChem BioAssay.
Values without a mark were called inactive. For some assays here: Entries with a potency or affinity are not part of this list. Active and inactive are the calls of the source. Unless noted, no rule for the calls is given here.

Experiments:
[1] = antimalarial activity against Dd2 strain (AID 2302;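 active = growth inhibition above 50% at the single 2 µM test dose, taken to imply half-maximal potency below 2 µM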;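 also: 0% = DMSO untreated growth and 100% = chloroquine plus artemisinin killed control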); details: P. falciparum Dd2 in RBCs, LDH growth readout, 72 h; at 2 µM; stronger effect = higher value
[2] = human hepatoma cell viability loss – ATP luminescence, cytotoxicity control for P. falciparum antimalarial project, primary screen (AID 2303;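 active = inhibition above 50%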;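 also: 0% = DMSO wells and 100% = digitonin-killed cells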); details: HepG2 viability, 24-48 h, at 10 µM, stronger effect = higher value
[3] = biological target: L-lactate dehydrogenase (Plasmodium falciparum (isolate CDC / Honduras)) (UniProt Q27743); test: PfLDH activity inhibition – cell lysate, 3D7 strain, counter-screen for P. falciparum growth inhibition project (AID 2304);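 also: 0% = vehicle and 100% = reference inhibitor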; details: P. falciparum 3D7 crude extract, LDH APAD/NBT absorbance; at 2 µM; stronger effect = higher value
Sequence of L-lactate dehydrogenase (Plasmodium falciparum (isolate CDC / Honduras)) (Q27743 whole entry, looked up): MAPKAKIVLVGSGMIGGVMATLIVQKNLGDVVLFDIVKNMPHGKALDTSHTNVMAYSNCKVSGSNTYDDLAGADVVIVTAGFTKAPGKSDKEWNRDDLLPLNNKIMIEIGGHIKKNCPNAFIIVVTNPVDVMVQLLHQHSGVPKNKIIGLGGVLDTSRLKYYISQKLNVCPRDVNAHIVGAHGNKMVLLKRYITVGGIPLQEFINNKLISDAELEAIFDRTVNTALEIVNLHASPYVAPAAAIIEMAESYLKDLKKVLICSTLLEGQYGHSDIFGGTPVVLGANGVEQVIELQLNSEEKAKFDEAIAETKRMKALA

[4] = inhibition of 3D7 malaria parasite growth – strain 3D7 (AID 2306);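 also: 0% = DMSO wells and 100% = chloroquine plus artemisinin control wells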; details: P. falciparum 3D7 erythrocytic growth, LDH absorbance, 72 h; at 2 µM; stronger effect = higher value
[5] = biological target: Calcium-dependent protein kinase 1 (Plasmodium falciparum (isolate 3D7)) (UniProt P62344); test: PfCDPK1 kinase inhibitors, biochemical, TCAMS library (AID 1159585; cut-off not given, nearly all actives have IC50 up to about 0.98 µM;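 also: inhibitors leave more ATP so luminescence rises with inhibition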); details: recombinant PfCDPK1, Kinase-Glo ATP depletion luminescence
Sequence of Calcium-dependent protein kinase 1 (Plasmodium falciparum (isolate 3D7)) (P62344 whole entry, looked up): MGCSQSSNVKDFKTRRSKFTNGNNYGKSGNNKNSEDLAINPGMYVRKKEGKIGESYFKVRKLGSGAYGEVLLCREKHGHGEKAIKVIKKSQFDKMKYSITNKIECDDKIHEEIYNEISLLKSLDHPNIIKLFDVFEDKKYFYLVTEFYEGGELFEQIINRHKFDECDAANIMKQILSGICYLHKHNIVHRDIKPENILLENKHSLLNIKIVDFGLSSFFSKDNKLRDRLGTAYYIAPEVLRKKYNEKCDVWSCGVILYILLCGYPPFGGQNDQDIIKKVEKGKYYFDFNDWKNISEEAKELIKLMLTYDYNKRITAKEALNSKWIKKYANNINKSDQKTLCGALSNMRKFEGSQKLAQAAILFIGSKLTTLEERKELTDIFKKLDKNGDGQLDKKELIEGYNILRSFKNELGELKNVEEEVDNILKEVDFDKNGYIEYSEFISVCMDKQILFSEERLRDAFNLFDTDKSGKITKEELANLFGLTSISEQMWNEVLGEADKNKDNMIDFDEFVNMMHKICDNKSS

[6] = biological target: Plasmodium falciparum protein kinase 6 (PK6, PF3D7_1337100) (UniProt Q8IDW1); test: PfPK6 kinase inhibitors, biochemical, TCAMS library (AID 1159586); details: recombinant PfPK6, Kinase-Glo ATP depletion luminescence
Sequence of Plasmodium falciparum protein kinase 6 (PK6, PF3D7_1337100) (Q8IDW1 1-305): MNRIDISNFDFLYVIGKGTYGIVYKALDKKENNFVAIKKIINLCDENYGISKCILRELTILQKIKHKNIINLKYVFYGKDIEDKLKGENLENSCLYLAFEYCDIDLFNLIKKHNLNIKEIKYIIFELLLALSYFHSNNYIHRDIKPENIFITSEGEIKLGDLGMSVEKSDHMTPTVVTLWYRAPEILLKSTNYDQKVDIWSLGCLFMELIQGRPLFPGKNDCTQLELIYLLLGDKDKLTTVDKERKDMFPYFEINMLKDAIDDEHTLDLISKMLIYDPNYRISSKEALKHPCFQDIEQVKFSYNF

[7] = biological target: Protein kinase 7 (PK7), Plasmodium falciparum 3D7 (PF3D7_0213400) (UniProt Q7YTF7); test: inhibition of Plasmodium PK7 catalytic activity – biochemical, TCAMS antimalarial set, Kinase-Glo luminescence (AID 1159587); details: recombinant PfPK7, Kinase-Glo ATP depletion luminescence
Sequence of Protein kinase 7 (PK7), Plasmodium falciparum 3D7 (PF3D7_0213400) (Q7YTF7 1-343): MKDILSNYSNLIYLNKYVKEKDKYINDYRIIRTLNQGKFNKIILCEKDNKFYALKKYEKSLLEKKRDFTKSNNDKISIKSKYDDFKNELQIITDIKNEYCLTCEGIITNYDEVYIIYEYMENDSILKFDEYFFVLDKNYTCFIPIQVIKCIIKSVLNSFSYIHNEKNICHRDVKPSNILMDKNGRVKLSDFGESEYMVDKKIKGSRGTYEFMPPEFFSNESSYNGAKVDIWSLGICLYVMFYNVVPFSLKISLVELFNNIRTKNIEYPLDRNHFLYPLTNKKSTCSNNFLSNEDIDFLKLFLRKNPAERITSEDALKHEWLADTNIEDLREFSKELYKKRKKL

[8] = biological target: Calcium-dependent protein kinase 4 (Plasmodium falciparum (isolate 3D7)) (UniProt Q8IBS5); test: PfCDPK4 kinase inhibitors, biochemical, TCAMS library (AID 1159588; cut-off not given, nearly all actives have IC50 up to about 0.91 µM); details: recombinant PfCDPK4, Kinase-Glo ATP depletion luminescence
Sequence of Calcium-dependent protein kinase 4 (Plasmodium falciparum (isolate 3D7)) (Q8IBS5 whole entry, looked up): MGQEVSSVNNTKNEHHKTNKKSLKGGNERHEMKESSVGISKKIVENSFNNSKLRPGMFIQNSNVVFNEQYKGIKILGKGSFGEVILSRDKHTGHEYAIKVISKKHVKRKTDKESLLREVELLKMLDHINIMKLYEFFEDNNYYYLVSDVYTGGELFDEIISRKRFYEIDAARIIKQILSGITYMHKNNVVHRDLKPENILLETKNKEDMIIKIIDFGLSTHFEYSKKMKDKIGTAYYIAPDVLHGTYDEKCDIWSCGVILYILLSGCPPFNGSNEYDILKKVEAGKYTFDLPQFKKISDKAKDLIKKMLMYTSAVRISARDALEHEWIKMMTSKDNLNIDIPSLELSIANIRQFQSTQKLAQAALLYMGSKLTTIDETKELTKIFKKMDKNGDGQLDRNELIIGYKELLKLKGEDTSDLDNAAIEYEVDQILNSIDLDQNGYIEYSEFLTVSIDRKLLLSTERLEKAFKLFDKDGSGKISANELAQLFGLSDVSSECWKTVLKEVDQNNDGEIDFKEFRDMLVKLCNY

SMILES	growth inhibition [1]	inhibition [2]	inhibition [3]	growth inhibition [4]	outcome [5]	outcome [6]	outcome [7]	outcome [8]
Cc1ccc(NCc2cccc(F)c2)cc1S(=O)(=O)N[C@@H]1CCN(C#N)C1	83% (active)	13%	-2%	89% (active)	inactive	inactive	inactive	inactive
Cc1nc(-c2ccc(-c3ccc(NC(=O)c4coc5ccc(N6C[C@@H](C)N[C@@H](C)C6)cc45)cc3)c(C)c2)no1	88% (active)	1%	1%	101% (active)	inactive	inactive	inactive	inactive
COc1ccccc1NC(=O)c1cc(C(=O)c2cc(Cl)ccc2O)cn(-c2ccccc2OC)c1=O	31%	9%	7%	92% (active)	inactive	inactive	inactive	inactive
CC(C)CNCc1cccc(-c2ccc(CNC3CCN(Cc4ccccc4)CC3)cc2)c1	99% (active)	44%	3%	100% (active)	inactive	inactive	inactive	inactive
CN(C)CCCN(C)C(=O)c1cc2cc(-c3ccccc3)ccc2n1S(=O)(=O)c1ccccc1	66% (active)	29%	-1%	98% (active)	inactive	inactive	inactive	inactive
CCCc1cn2c3c(cc(C(=O)N[C@@H](Cc4ccccc4)[C@H](O)CNC4CCCCC4)cc13)N(CC)S(=O)(=O)CC2	98% (active)	2%	-2%	98% (active)	inactive	inactive	inactive	inactive
COc1ccc(-c2cccc(NC(=O)c3cccc(Cl)c3)c2)cc1CN1CCNCC1	52% (active)	29%	9%	101% (active)	inactive	inactive	inactive	inactive
CC(CN(C)C)C(=O)Nc1ccc(-c2cccc(-c3nc4ccccc4[nH]3)c2)cc1 (stereo not given)	57% (active)	68% (active)	4%	99% (active)	inactive	inactive	inactive	inactive
NOCCCOc1ccc(Cl)cc1	0%	12%	0%	98% (active)	inactive	inactive	inactive	inactive
Oc1ccccc1CN(CCCN(Cc1ccccn1)Cc1ccccc1O)Cc1ccccn1	92% (active)	64% (active)	3%	92% (active)	inactive	inactive	inactive	inactive
COc1ccc(C2C(C(=O)Nc3ccccc3)=C(C)Nc3c(C(=O)Nc4ccccc4)cnn32)cc1 (stereo not given)	66% (active)	13%	-1%	85% (active)	inactive	inactive	inactive	inactive
O=c1cc(N2CCCNCC2)c(Cl)nn1Cc1ccc(NS(=O)(=O)c2ccc(Oc3ccccc3)cc2)cc1	-4%	0%	-2%	98% (active)	inactive	inactive	inactive	inactive
c1ccc(COc2ccc(C3CCCCC3)cc2)nc1	1%	0%	0%	99% (active)	inactive	inactive	inactive	inactive
O=c1cc(NCCCNCc2cc(F)cc(C(F)(F)F)c2)[nH]c2ccccc12	15%	-6%	1%	92% (active)	inactive	inactive	inactive	inactive
COc1ccc(CCn2c(=N)c(C(=O)NCc3cccnc3)cc3c(=O)n4cccc(C)c4nc32)cc1	12%	5%	0%	92% (active)	inactive	inactive	inactive	inactive
Cc1cccc(C=NNc2cc(C)nc3ccc(F)cc23)n1	45%	1%	3%	95% (active)	inactive	inactive	inactive	inactive
Cc1cc(NCCC(=O)NCCc2ccccc2)nc(NCCc2ccc(F)cc2)n1	7%	0%	-1%	92% (active)	inactive	inactive	inactive	inactive
CNCCNCc1ccc(-c2cccc(-c3nc4ccc(C(F)(F)F)cc4[nH]3)c2)cc1	77% (active)	27%	1%	98% (active)	inactive	inactive	inactive	inactive
Cc1ccc2c(NN=Cc3cccc(F)c3)cc(C)nc2c1	66% (active)	34%	-2%	96% (active)	inactive	inactive	inactive	inactive
Cc1nc2ccccc2c(=O)n1NCc1ccc(Cl)c(Cl)c1	92% (active)	12%	0%	96% (active)	inactive	inactive	inactive	inactive

SMILES	growth inhibition [1]	inhibition [2]	inhibition [3]	growth inhibition [4]	outcome [5]	outcome [6]	outcome [7]	outcome [8]
COc1ccc2ncc(F)c(CCN3CC[C@H](NCc4cc5c(s4)CCCN5)[C@H](O)C3)c2n1	16%	2%	0%	96% (active)	inactive	inactive	inactive	inactive
COc1cc(Cc2cnc(N)nc2N)cc(OCCCCc2nn[nH]n2)c1OC	0%	7%	1%	97% (active)	inactive	inactive	inactive	inactive
CC(CCCCC(=O)Nc1ccc(C(F)(F)F)cc1)NCC(O)c1cccc(Cl)c1 (stereo not given)	92% (active)	51% (active)	-8%	99% (active)	inactive	inactive	inactive	inactive
COc1ccc(-c2ccc(S(=O)(=O)Nc3cc4c(cc3OC(C)C)CCN(C)CC4)cc2)cc1	2%	16%	-4%	98% (active)	inactive	inactive	inactive	inactive
CCNc1cc(C(=O)N[C@@H](Cc2ccccc2)[C@H](O)CNCCc2ccccc2)cc(N2CCCC2=O)c1	46%	-4%	2%	92% (active)	inactive	inactive	inactive	inactive
Cc1noc(C)c1-c1cccc(CNCc2cccc(-c3csc(-c4nc5ccccc5[nH]4)c3)c2)c1	74% (active)	32%	-7%	100% (active)	inactive	inactive	inactive	inactive
Cn1ccnc1S(=O)(=O)CCNCc1ccc(-c2ccc3ncnc(Nc4ccc(OCc5cccc(F)c5)c(Cl)c4)c3c2)o1	94% (active)	-2%	-3%	101% (active)	inactive	inactive	inactive	inactive
CCN(CC)c1cc(C)c2cc(NC(=O)c3cc(=O)c4ccccc4o3)ccc2n1	67% (active)	14%	1%	97% (active)	inactive	inactive	inactive	inactive
CCCC(C)Nc1nc(C)cc(N[C@@H](CC(C)C)C(=O)NCCOc2ccccc2)n1 (stereo not given in full)	28%	15%	1%	93% (active)	inactive	inactive	inactive	inactive
CCCC(C)NC(=O)C(N)Cc1cccc(I)c1 (stereo not given)	65% (active)	11%	0%	95% (active)	inactive	inactive	inactive	inactive
Cc1ccc(NC(=O)NCCCCCN2CCC(c3c[nH]c4ccccc34)CC2)cc1I	5%	96% (active)	6%	94% (active)	inactive	inactive	inactive	inactive
CC(C)(CNC(=O)[C@@H]1CCCN(Cc2ccc(Cl)cc2)C1)c1nc(-c2ccc(Cl)c(O)c2)c(-c2ccncc2)[nH]1	37%	66% (active)	-2%	97% (active)	inactive	inactive	inactive	inactive
O=C(/C=C/c1ccc(Cl)c(Cl)c1)NC1CCN(CCCNC(=O)c2cccc(Cl)c2)CC1	28%	36%	-2%	100% (active)	inactive	inactive	inactive	inactive
CCCCN(Cc1cc(Cl)c(OC)c(OC)c1)c1ccc(C(O)(C(F)(F)F)C(F)(F)F)cc1	73% (active)	3%	6%	98% (active)	inactive	inactive	inactive	inactive
OC(CNc1ccnc(Nc2cccc(Cl)c2)n1)c1cccc(C(F)(F)F)c1 (stereo not given)	98% (active)	11%	4%	101% (active)	inactive	inactive	inactive	inactive
c1ccc(Oc2cccc(Nc3ccnc4ccccc34)c2)cc1	14%	48%	6%	95% (active)	inactive	inactive	inactive	inactive
CC(C)C(C)(C#N)NC(=O)CSc1nc2ccc([N+](=O)[O-])cc2s1 (stereo not given)	81% (active)	-11%	3%	95% (active)	inactive	inactive	inactive	inactive
C[C@@H]1CN(c2nc(NCCc3ccc(O)cc3)nc(NCc3ccccc3-c3ccc(C(F)(F)F)cc3)n2)C[C@H](C)N1	68% (active)	24%	7%	100% (active)	inactive	inactive	inactive	inactive
CCc1cc(I)c2c(c1)C(NCCCNc1cc(=O)c3ccccc3[nH]1)CCN2 (stereo not given)	32%	19%	-1%	89% (active)	inactive	inactive	inactive	inactive
CC(CCc1ccccc1)NCC(O)c1ccc2c(c1)S(=O)(=O)c1ccccc1N2 (stereo not given)	4%	17%	0%	95% (active)	inactive	inactive	inactive	inactive
